Screen size: about 52,000 compounds; about 4,300 (8.3%) were called active. This is one part of a sample in which actives are shown more often than they occur. Unmarked numbers belong to inactive results. Rule as the data show it: active = survival mostly below about 52% (no sharp cut-off); inactive = mostly above about 56%.
These compounds were tested on DeltatarO mutant (assay: growth inhibition of S. aureus wild type versus tarO mutant, primary screen, teichoic acid synthesis inhibitors, RN4220, OD600 (AID 463173)). Details: OD600, 18 h, stronger effect = lower value, screened at 18.75 µg/mL (by protocol).

Q: With `Cc1oc2ncn(CC(C)C)c(=O)c2c1C(=O)NCCCN1CCCCC1C` (centres undefined) as the compound, how does the survival read?
A: 87%

Q: How did the survival turn out when `Cc1cc(-n2ccnc(NCCc3ccc(S(N)(=O)=O)cc3)c2=O)ccc1Br` was run?
A: 94%

Q: `COc1ccc(S(=O)(=O)c2nnn(-c3cccc(Cl)c3)c2N)cc1` was tested. Which survival did it give?
A: 56%

Q: `COc1ccc(Br)cc1[C@@H]1Nc2ccc(C(=O)O)cc2[C@@H]2C=CC[C@@H]21` was tested. Which survival did it give?
A: 36% (active)

Q: How did the survival turn out when `CCCCN(CC)C(=O)c1c[nH]c2ccc(S(=O)(=O)N(C)c3ccc(Cl)cc3)cc2c1=O` was run?
A: 95%

Q: For `Cc1ccc(NC(=O)C2CCCN(c3ncnc4onc(C)c34)C2)c(Cl)c1` (centres undefined), which survival is on record?
A: 74%

Q: For `COc1ccccc1C(=O)Nc1c(C(=O)N2CCN(c3ccccc3F)CC2)oc2ccccc12`, which survival is on record?
A: 92%

Q: `O=C(O)c1ccc(/C=N/n2cnnc2)cc1` was tested. Which survival did it give?
A: 111%

Q: Which survival does the source give for `COc1ccc(C(=O)NNc2ncnc3c2cnn3-c2ccc(C)c(Cl)c2)cc1` here?
A: 69%

Q: How did the survival turn out when `Cc1nn(C)c2c1c(C(F)(F)F)cc(=O)n2CC(=O)NCc1ccc(OC(C)C)cc1` was run?
A: 90%

Q: With `CCOC(=O)c1c(S(=O)(=O)N2CCC(C(=O)Nc3cccc(C)n3)CC2)c(C)n(C)c1C` as the compound, how does the survival read?
A: 94%

Q: For `O=C(NCc1ccco1)Nc1ccccc1`, which survival is on record?
A: 94%

Q: For `Cc1ccc(C(=O)c2cn(Cc3ccc(Cl)cc3)c3nc(C)ccc3c2=O)cc1`, which survival is on record?
A: 34%

Q: With `O=c1oc2ccc3ccccc3c2cc1-c1nnc(Nc2ccccc2)s1` as the compound, how does the survival read?
A: 84%

Q: How did the survival turn out when `O=C(Nc1cccc(Cl)c1)c1ccc2c(c1)CCN2S(=O)(=O)c1ccccc1` was run?
A: 41% (active)

Q: How did the survival turn out when `COc1ccc(-c2noc(CCC(=O)N(C)c3cc(Cl)ccc3OC)n2)cc1` was run?
A: 26% (active)

Q: For `CC(=O)Nc1ccc(S(=O)(=O)NC2(C(F)(F)F)C(=O)Nc3c2c(=O)[nH]c(=O)n3-c2ccc(C)c(C)c2)cc1` (centres undefined), which survival is on record?
A: 81%

Q: With `CN(C)c1ccc(CNC(=O)CN2CCSc3ccc(S(=O)(=O)N(C)C)cc32)cc1` as the compound, how does the survival read?
A: 66%

Q: For `COc1ccccc1CNC(=O)C1CCCN(c2nc3ccccc3n3cccc23)C1` (centres undefined), which survival is on record?
A: 53%

Q: Which survival does the source give for `COc1ccc(CNC(=O)CCS(=O)(=O)c2cc(Br)cc3c2N(C(C)=O)C(C)C3)cc1` (centres undefined) here?
A: 92%

Q: `COc1ccccc1NC(=O)CCn1nc(-c2ccccc2)c2ccccc2c1=O` was tested. Which survival did it give?
A: 42% (active)

Q: With `O=C(Nc1c2c(nn1-c1ccc(Cl)cc1)CS(=O)(=O)C2)c1ccc(Br)cc1` as the compound, how does the survival read?
A: 52% (active)

Q: With `COCCCNC(=O)c1ccc(-n2c(-c3ccccc3)cc3c2CCCCC3)cc1` as the compound, how does the survival read?
A: 39% (active)

Q: For `COc1ccc(-c2noc(-c3ccc(C)cc3Cl)n2)cc1OC`, which survival is on record?
A: 136%

Q: Which survival does the source give for `CCn1cc2c(n1)-c1c(oc(C(=O)Nc3cccc(C)c3C)c1C)CC2` here?
A: 95%

Q: How did the survival turn out when `Cc1ccc(S(=O)(=O)N2C(=O)CCC2C(=O)NCc2ccco2)cc1` (centres undefined) was run?
A: 77%

Q: Which survival does the source give for `Cc1ccn2c(=O)cc(CSc3nnc(C)s3)nc2c1` here?
A: 77%

Q: For `Cc1cc(C)c(NC(=O)CCN2C(=O)c3ccccc3Sc3ncccc32)c(C)c1`, which survival is on record?
A: 106%

Q: `O=C(NCn1nc(-c2ccccc2)nc1-c1ccccc1)c1cccnc1` was tested. Which survival did it give?
A: 67%

Q: How did the survival turn out when `Cc1nn(-c2ccccc2)c(OC(=O)c2ccc(Cl)cc2)c1S(=O)(=O)c1ccccc1` was run?
A: 79%

Q: `Cn1cnc(S(=O)(=O)N2CCC(C(=O)NCc3ccc(Cl)cc3)CC2)c1` was tested. Which survival did it give?
A: 101%

Q: For `Cc1ccc(C(=O)Nc2ccc3oc(-c4cccnc4)nc3c2)cc1`, which survival is on record?
A: 83%

Q: For `CCc1cccc(NC(=O)CSc2ncc3c(n2)-c2cc(Cl)ccc2N(C)S3(=O)=O)c1`, which survival is on record?
A: 57%

Q: With `CC(C)S(=O)(=O)c1oc(-c2ccc(F)cc2)nc1S(=O)(=O)c1ccc(F)cc1` as the compound, how does the survival read?
A: 22% (active)

Q: For `Cc1ccc(Oc2coc3cc(OCC(=O)NC4CCCCC4)ccc3c2=O)cc1`, which survival is on record?
A: 55%

Q: Which survival does the source give for `CNC(=S)N1CCN(C(=O)/C(=C/c2ccc(F)cc2)NC(C)=O)CC1` here?
A: 95%

Q: With `COc1ccc(NC(=O)Cn2c(=O)c3cccn3c3ccccc32)cc1Cl` as the compound, how does the survival read?
A: 42% (active)

Q: How did the survival turn out when `COc1ccc(C)cc1NC(=O)c1cc(S(=O)(=O)NCCC2=CCCCC2)ccc1F` was run?
A: 105%

Q: Which survival does the source give for `Cc1cc(C)c(NC(=O)Cn2ccn(-c3cccc(Cl)c3)c(=O)c2=O)c(C)c1` here?
A: 57%

Q: For `CC(=O)Nc1sc2c(c1C(N)=O)CCCC2`, which survival is on record?
A: 80%

Q: How did the survival turn out when `CC(CCc1ccccc1)NC(=O)CSc1n[nH]c(-c2ccc(F)cc2)n1` (centres undefined) was run?
A: 126%

Q: For `COc1ccc(S(=O)Cc2ccc(C(=O)N3CCN(c4cccc(C)c4C)CC3)o2)cc1` (centres undefined), which survival is on record?
A: 79%

Q: Which survival does the source give for `Cc1ccc(S(=O)(=O)Nc2nc3n(n2)C(c2ccc(F)cc2)C=C(c2ccccc2)N3)cc1` (centres undefined) here?
A: 29% (active)

Q: With `Cc1cc(F)ccc1NC(=O)CN1C(=O)CCc2cc(S(=O)(=O)N3CCOCC3)ccc21` as the compound, how does the survival read?
A: 76%

Q: How did the survival turn out when `CC(C)n1c(N2CCN(Cc3ccc(Cl)cc3)CC2)nc2ccccc21` was run?
A: 83%

Q: For `COc1ccc(C(=O)NCCn2cc(SCC(=O)Nc3ccc4c(c3)OCCO4)c3ccccc32)cc1`, which survival is on record?
A: 153%

Q: How did the survival turn out when `CCCC(=O)N1CC(=O)Nc2ccc(Cl)cc2C1c1ccc(F)cc1` (centres undefined) was run?
A: 50%

Q: `OC1(c2ccccc2)CCN(Cc2ccccc2)CC1` was tested. Which survival did it give?
A: 73%

Q: How did the survival turn out when `O=C(CSc1nc2cc3ccccc3cc2[nH]1)Nc1cccc(C(F)(F)F)c1` was run?
A: 74%

Q: For `Cc1ccc(CC(=O)Nc2c(C(=O)N3CCN(c4ccccc4F)CC3)oc3ccccc23)cc1`, which survival is on record?
A: 74%

Q: With `Cc1ccc(S(=O)(=O)N(CC(=O)Nc2cccnc2)c2cc(Cl)ccc2C)cc1` as the compound, how does the survival read?
A: 78%

Q: For `COc1ccc(N=C2SC(C(=O)Nc3ccccc3)CC(=O)N2C)cc1` (centres undefined), which survival is on record?
A: 91%

Q: With `O=C(Nc1nc2c(F)cccc2s1)c1ccc(S(=O)(=O)N2CCOCC2)cc1` as the compound, how does the survival read?
A: 103%

Q: With `CCOC(=O)N1CCC(NC(=O)c2ccc3c(c2)N(Cc2cc(C)ccc2C)C(=O)c2ccccc2S3=O)CC1` (centres undefined) as the compound, how does the survival read?
A: 42% (active)

Q: With `O=c1[nH]c(-c2ccc(S(=O)(=O)N3CCCC3)cc2)nc2sc3c(c12)CCCC3` as the compound, how does the survival read?
A: 120%

Q: How did the survival turn out when `COc1ccc(OC)c(CCNc2nc3cc(OC)c(OC)cc3c3nc(-c4cccnc4)nn23)c1` was run?
A: 126%

Q: How did the survival turn out when `COC(=O)c1c(NC(=O)CCCOc2cccc(C)c2)sc2c1CCC(C)C2` (centres undefined) was run?
A: 10% (active)

Q: Which survival does the source give for `COc1ccc(-c2nc3scc(CCNS(=O)(=O)c4ccc(C)cc4)n3n2)cc1` here?
A: 70%

Q: With `Cc1cc(-n2c(C)nc3ccccc3c2=O)ccc1NC(=O)c1ccccc1[N+](=O)[O-]` as the compound, how does the survival read?
A: 69%

Q: How did the survival turn out when `O=C(CSc1nc2c([nH]c3ccccc32)c(=O)n1-c1ccccc1)N1CCCC1` was run?
A: 84%

Q: Which survival does the source give for `Cc1cc(C)n(-c2nc3cc(Cl)ccc3nc2Nc2ccc(C)c(F)c2)n1` here?
A: 91%

Q: `CCOc1ccccc1NC(=O)Cn1c(=O)n(C(C)C)c(=O)c2oc3ccccc3c21` was tested. Which survival did it give?
A: 109%

Q: With `O=C(NCc1cccc(F)c1)c1ccc(CS(=O)c2ccccc2Cl)o1` (centres undefined) as the compound, how does the survival read?
A: 68%

Q: `Cc1cccc(Nc2nn3c(=O)c4cc5c(cc4nc3s2)OCO5)c1` was tested. Which survival did it give?
A: 116%

Q: For `Cn1nnnc1SCCNCc1ccccc1OCc1ccc(Cl)cc1Cl`, which survival is on record?
A: 63%

Q: For `CCOCCc1nn2c(=O)cc(COC(=O)c3ccc(NC(=O)c4cccs4)cc3)nc2s1`, which survival is on record?
A: 112%

Q: With `COc1cc(Nc2nc(SCc3ccccc3F)nc3ccccc23)cc(OC)c1` as the compound, how does the survival read?
A: 118%

Q: For `COc1ccccc1/C=C/c1nc(C#N)c(N2CCN(C)CC2)o1`, which survival is on record?
A: 92%

Q: For `CCCN1CCN(CCCNC(=O)c2ccc3c(c2)sc2nc(-c4ccc(OCC)cc4)cn23)CC1`, which survival is on record?
A: 28% (active)

Q: For `CCOc1ccc(CCNC(=O)c2cc3c(=O)oc4ccc(C)cc4c3s2)cc1OCC`, which survival is on record?
A: 67%

Q: How did the survival turn out when `Cc1oc2c(cc(NS(=O)(=O)c3ccc(C(C)C)cc3)c3ccccc32)c1C(=O)OCc1ccccc1` was run?
A: 81%

Q: Which survival does the source give for `COC(=O)C(Cc1c[nH]c2ccccc12)NC(=O)COc1cccc(C)c1` (centres undefined) here?
A: 65%

Q: For `CCc1cccc(NC(=O)Cn2c(=O)n(CCC(=O)NCC3CCCO3)c(=O)c3cc(OC)c(OC)cc32)c1` (centres undefined), which survival is on record?
A: 62%

Q: Which survival does the source give for `COc1ccccc1CNC(=O)CSc1nc2nc(C)c(Cc3ccccc3C)c(C)n2n1` here?
A: 118%

Q: How did the survival turn out when `O=C(Cn1c(=O)c2cccn2c2ccc(F)cc21)Nc1cccc(F)c1` was run?
A: 64%

Q: Which survival does the source give for `Cc1ccc(NC(=O)Cn2nnc(C(=O)NCCc3ccccc3)c2N)cc1C` here?
A: 46% (active)

Q: How did the survival turn out when `COC(=O)c1ccc(NC(=O)CSc2n[nH]c(CC(C)C)n2)cc1` was run?
A: 36% (active)

Q: How did the survival turn out when `Cc1nn(-c2ccccc2)c2sc(C(=O)Nc3ccccc3Br)cc12` was run?
A: 9% (active)

Q: For `CCN(CCCNC(=O)CN1N=C(c2ccc(C)cc2)CCC1=O)c1ccccc1`, which survival is on record?
A: 0% (active)

Q: How did the survival turn out when `CCOc1ccc(Nc2nc(C)c(NC(=O)c3ccc(C)cc3)c(Nc3ccc(OCC)cc3)n2)cc1` was run?
A: 123%

Q: With `COc1ccccc1C1C=C(c2ccc(Cl)cc2)Nc2nc(-c3ccc(Cl)cc3)nn21` (centres undefined) as the compound, how does the survival read?
A: 59%

Q: With `CC(CNC(=O)CCn1c(=O)c2cccn2c2ccc(F)cc21)c1ccccc1` (centres undefined) as the compound, how does the survival read?
A: 34% (active)

Q: `CCOC(=O)/C(C#N)=C\c1ccc(Br)s1` was tested. Which survival did it give?
A: 93%

Q: With `CCCOc1ccc(OC(=O)c2c(-c3ccccc3Cl)noc2C)cc1` as the compound, how does the survival read?
A: 84%

Q: For `COC(=O)c1ccc(NC(=O)C(=O)NCCc2sc3nc(-c4ccc(OC)cc4)nn3c2C)cc1`, which survival is on record?
A: 83%

Q: How did the survival turn out when `Cc1ccc(-c2nnc(Nc3ccc(Cl)c(Cl)c3)c3ccccc23)cc1S(=O)(=O)NCCO` was run?
A: 79%

Q: For `O=C(CN1CCN(Cc2ccccc2Cl)C1=O)NCCc1ccc(Cl)cc1`, which survival is on record?
A: 49%

Q: For `Cc1ccc(OCC(=O)Nc2ccc(-c3nc4ccc(C)cc4o3)cc2)cc1`, which survival is on record?
A: 66%

Q: For `COc1cc(NC(=O)CCCSc2nc(-c3ccco3)cc(C(F)(F)F)n2)cc(OC)c1OC`, which survival is on record?
A: 38% (active)

Q: With `Cc1ccc2onc(CNC(=O)NCc3cccc(Cl)c3)c2c1` as the compound, how does the survival read?
A: 72%

Q: For `CC(=O)Nc1ccc(NC(=O)CSc2nc3ccccc3nc2N2CCC(C)CC2)cc1`, which survival is on record?
A: 75%

Q: With `CCOC(=O)c1cnc2ccc(OCC)cc2c1Nc1cc(Cl)c(OC)cc1OC` as the compound, how does the survival read?
A: 51% (active)

Q: `CCN1CCN(CCCNC(=O)c2cc3c(=O)n(C)c4ccccc4c3s2)CC1` was tested. Which survival did it give?
A: 79%

Q: For `CCc1nnc2c3ccccc3nc(N3CCN(c4cc(Cl)ccc4C)CC3)n12`, which survival is on record?
A: 104%

Source: PubChem BioAssay AID463173 (ICCB-Longwood Screening Facility, Harvard Medical School, 2010)
